PI5P4K alpha inh = inhibitors of human PI5P4K alpha. P48426. hit rate 1.2% among 330,000. max response, %. PI5P4Kalpha enzyme, ADP-Glo luminescence, 60 min; active compounds read low; active means max response of -50% or lower; inconclusive means between -30% and -50%; inactive means -30% or higher; further: value at the top dose of about 77 µM; on the % scale 0 is the no-effect control and ±100 the full control effect
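Controls without substrate or without enzyme flank wells where PI5P4Kalpha converts substrate using 5 microM ATP (final). Incubation lasts 60 minutes at room temperature; ADP formed is read by ADP-Glo luminescence.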
HP1b chromo inh = HP1-beta chromodomain-methylated histone interaction inhibition | Potency, µM (top dose mostly 114 µM), inactives show at the highest dose activity change, negative = inhibition, actives largely listed as inhibitors | P83916 | AlphaScreen HP1-beta / biotin-H3K9me3 peptide binding | hit rate 0.56% among 390,000; further: potency means the concentration at half of the fitted maximal effect; nearly all actives have a fitted effect of over 70% in size
Target sequence (P83916 whole entry, looked up): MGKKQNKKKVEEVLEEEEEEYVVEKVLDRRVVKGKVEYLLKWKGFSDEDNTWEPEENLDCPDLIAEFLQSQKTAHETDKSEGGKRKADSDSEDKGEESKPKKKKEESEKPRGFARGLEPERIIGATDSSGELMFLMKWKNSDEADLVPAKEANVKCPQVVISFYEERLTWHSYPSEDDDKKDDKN
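Compound inhibition of the preformed complex between 50 nM HP1-beta and 50 nM biotinylated H3K9me3 peptide was read by AlphaScreen. Buffer was PBS pH 7.4 with 0.01% Tween-20. Incubations ran 30 min at room temperature, with 10 ug/mL donor/acceptor beads.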
G9a inh = G9a (human) methyltransferase inhibition | Q96KQ7 | G9a H3K9 monomethylation, AlphaScreen, 2 h | Potency, µM (highest dose often 102 µM), for inactives: at the highest dose activity, negative = inhibition, usual class: inhibitors | hit rate 8.8% among 350,000 | AID 504332; further: potency means the concentration at half of the fitted maximal effect; on the % scale 0 is the no-effect control and ±100 the full control effect; nearly all actives have a fitted effect of over 75% in size
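Enzyme 20 nM + cpd, 15 min RT; add b-H3K9 pep 500 nM / SAM 20 uM; 2 h RT; anti-H3K9me1 Ab 0.5 ug/mL + SA donor / anti-rabbit acceptor beads 20 ug/mL each, 10 min; AlphaScreen read.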
PLK1 PBD inh = inhibitors of human PLK1 polo-box domain binding | P53350 | Plk1 PBD binding of FITC phosphopeptide, fluorescence polarization | Potency, µM, without a hit: max response, negative = inhibition, usual class: inhibitors | hit rate 2.8% among 360,000 | AID 720504; further: potency means the concentration at half of the fitted maximal effect; series mostly up to about 57 µM; on the % scale 0 is the no-effect control and ±100 the full control effect; nearly all actives have a fitted effect of over 65% in size
Target sequence (P53350 whole entry, looked up, the tested form may be a part): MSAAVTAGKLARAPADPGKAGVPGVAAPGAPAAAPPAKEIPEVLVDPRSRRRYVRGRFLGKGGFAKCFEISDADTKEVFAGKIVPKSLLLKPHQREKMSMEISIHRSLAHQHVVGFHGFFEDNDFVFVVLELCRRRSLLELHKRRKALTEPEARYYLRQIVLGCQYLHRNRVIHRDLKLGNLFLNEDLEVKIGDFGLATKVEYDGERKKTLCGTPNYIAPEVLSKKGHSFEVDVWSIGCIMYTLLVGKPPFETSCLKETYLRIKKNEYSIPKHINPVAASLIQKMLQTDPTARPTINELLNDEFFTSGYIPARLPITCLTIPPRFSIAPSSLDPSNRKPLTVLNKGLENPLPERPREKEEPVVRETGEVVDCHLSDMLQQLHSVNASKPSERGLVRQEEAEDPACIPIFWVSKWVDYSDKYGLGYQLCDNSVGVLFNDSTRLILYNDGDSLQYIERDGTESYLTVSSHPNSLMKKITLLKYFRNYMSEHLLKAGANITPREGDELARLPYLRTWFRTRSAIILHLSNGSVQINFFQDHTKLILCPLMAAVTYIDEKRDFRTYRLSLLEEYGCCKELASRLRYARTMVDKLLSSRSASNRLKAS
JMJD2A Tudor inh = JMJD2A Tudor domain (human) inhibition; AlphaScreen JMJD2A-Tudor / H3K4me3 peptide binding; Potency, µM (series often up to 114 µM), inactives show top-dose activity change, negative = inhibition, most hits filed as inhibitors; hit rate 4.4% among 390,000; AID 504339; further: potency means the concentration at half of the fitted maximal effect; on the % scale 0 is the no-effect control and ±100 the full control effect; nearly all actives have a fitted effect of over 50% in size
BAZ2B inh = BAZ2B (human) inhibition; Q9UIF8; hit rate 4.4% among 360,000; Potency, µM (doses to about 114 µM), inactives show at the top dose activity change, negative = inhibition, most hits filed as inhibitors; AID 504333; AlphaScreen BAZ2B-H3K14Ac peptide displacement; further: potency means the concentration at half of the fitted maximal effect; on the % scale 0 is the no-effect control and ±100 the full control effect; nearly all actives have a fitted effect of over 60% in size
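In this displacement format the biotinylated H3(5-23) peptide acetylated at Lys14 serves as ligand at 50 nM, with BAZ2B at 50 nM in PBS pH 7.4 containing 0.01% Tween-20. Donor and acceptor beads are 10 ug/mL final.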
An asterisk follows results filed as active; ? = inconclusive; / = no result shown; ! = not active in a repeat; [ ] = another dose, or the depositor's remark. Sampled rows, rich in hits. Any-hit rate of the full collection: about 12%. Unless noted, the call rests on the fitted dose curve; in most records, active means well fitted curve in the direction sought with a large enough effect; inconclusive means small, poorly fitted or top-dose-only effect, or another doubt; inactive means no such curve, though single readings can be large; an effect the other way counts as inactive or inconclusive.

SMILES | PI5P4K alpha inh | HP1b chromo inh | G9a inh | PLK1 PBD inh | JMJD2A Tudor inh | BAZ2B inh
CC1(C(=O)O)CCC(C(=O)NNC(=O)c2ccccc2Cl)C1(C)C (stereo not drawn) | 6 | 9% | / | -1% | -12% | /
CCn1c2ccccc2c2cc(NC(=O)C(=O)N3CCOCC3)ccc21 | -5 | ? | ? | 21µM* | ? | -19%
Cc1ccccc1C(O)c1ccccn1 (stereo not drawn) | / | 12% | -11%[59 µM] | -4% | -18% | 1%
C=CCn1c(-c2c(C)nc3cc(C)ccn23)n[nH]c1=S | -8 | 26% | 10µM* | -8% | 10µM* | -4%
C/C=C\c1ccc(OC)cc1 | / | / | 31%[59 µM] | / | / | /
CCOc1ccc(NS(=O)(=O)c2ccc3c(c2)N(C(C)=O)CCS3)cc1 | -22 | -9% | -2% | 27µM* | ? | -20%
Cc1[nH]c(=O)[nH]c(=S)c1C(=O)Nc1ccc(Cl)c(Cl)c1 | ? | -42% | / | -2% | 8.9µM* | /
CC(C)(C)c1ccc(S(=O)(=O)N2CCC(NC(=O)c3ccco3)CC2)cc1 | 5 | 34% | -1% | -7% | -4% | 16%
O=C(N/N=C/c1cc([N+](=O)[O-])ccc1O)C(O)(c1ccccc1)c1ccccc1 | -6 | 28% | / | -18% | 79µM* | ?
COCCCNCCC(CCC(C)C)c1ccc2c(c1)OCO2 (stereo not drawn) | 4 | ? | ? | 1% | 20µM* | ?
CCOc1ccc(/C=C2\SC(=S)N(CCC(=O)Nc3ccc(C(=O)O)cc3)C2=O)cc1 | 1 | ? | 28µM* | ? | 25µM* | 22µM*
Cc1ccccc1/C=N/Nc1ccnc2cc(Cl)ccc12 | -75* | 5% | 13%[59 µM] | -1% | ? | -6%
Cc1ccc(Cl)cc1NC(=O)CN1C(=O)CCc2ccccc21 | / | 65% | 14%[59 µM] | / | -5% | -12%
C[C@H](CO)N1C[C@H](C)[C@H](CN(C)C(=O)Nc2cccc(C(F)(F)F)c2)OCc2cnnn2CCCC1=O | 0 | / | / | -15% | / | /
CCOC(=O)C1C2C=CC3(CN(Cc4cccs4)C(=O)C13)O2 (stereo not drawn) | -27 | -2% | 3%[12.7 µM] | 17µM* | -20%[11.4 µM] | 3%
COc1cc2cnc(-c3ccccc3)c(-c3cccc(C(F)(F)F)c3)c2cc1OC | 1 | 19% | 5%[0.501 µM] | 5% | -34% | 56µM*
Cc1nn(-c2ccc(N3CCCCC3)nn2)c(C)c1CCC(=O)NCc1ccccc1 | / | 35% | -3%[59 µM] | / | -18% | -28%
COc1ccccc1N1CCN(CCN2C(=O)CC(=C3c4ccccc4-c4ccccc43)C2=O)CC1 | -4 | -15% | / | -7% | 32µM* | /
CCN(CC)CCOC(=O)C1(c2ccccc2)CCCC1 | / | 37% | -41%[12.7 µM] | -12% | 0% | -2%
Cc1oncc1C(=O)Nc1cccc(C#N)c1 | 5 | 26% | 22% | -7% | 2% | -11%
CCOc1ccc(NS(=O)(=O)c2ccc(OCC)c3ncccc23)cc1 | / | 6% | 6% | -4% | -11% | -7%
COc1ccc2sc(-c3ccc(N(C)C)cc3)c(-c3cnc(OC)nc3)c2c1 | 0 | 18% | -6%[0.501 µM] | 3% | ? | ?
O=C(C1=C(O)C(=O)N(CC2CCCO2)C1c1ccccc1[N+](=O)[O-])c1ccco1 (stereo not drawn) | 5 | 3% | 35µM* | -11% | -14% | -3%
c1ccc(-c2cnc(-c3ccccn3)nn2)cc1 | -13 | 27% | / | -2% | 14µM* | /
Cc1cccc(S(=O)(=O)c2cn(Cc3ccccc3)c3cc(N4CCC(C)CC4)c(F)cc3c2=O)c1 | / | 12% | -1%[59 µM] | / | -5% | 10%
SMILES | PI5P4K alpha inh | HP1b chromo inh | G9a inh | PLK1 PBD inh | JMJD2A Tudor inh | BAZ2B inh
CCc1ccc2c(c1)c(N=NC1=NC(=O)CS1)c(O)n2CC | -3 | -7% | -17%[0.501 µM] | -10% | ? | 50µM*
CCCCc1c(O)nc(SCC(=O)Nc2ccc(OC)cc2)n(-c2ccc(C)c(C)c2)c1=O | -2 | / | / | -8% | / | /
CN(c1ccccc1C(=O)N1CCN(c2ccccc2F)CC1)S(=O)(=O)c1ccccc1 | -3 | 0% | -9% | 5% | -24% | -16%
Cc1cc(C2CCCCC2)n(O)c(=O)c1 | -2 | 25% | 5%[59 µM] | -8% | ? | 79µM*
C/C(=N\NC(=O)CNC(=O)c1cccs1)c1ccc(Cl)c(Cl)c1 | -3 | 22% | 25% | -3% | -14% | -22%
COC(=O)C1=C(C)N(c2ccc(F)cc2)C(=O)C1 | 1 | 61% | 45µM* | -8% | -11%[57.1 µM] | 12%
CCn1c2ccccc2c2nnc(SCC(=O)N(C)C3CCS(=O)(=O)C3)nc21 (stereo not drawn) | 2 | 23% | ? | -9% | -6% | -17%
CN1CCc2c(n(CC(O)CNCc3ccccc3)c3ccccc23)C1=O (stereo not drawn) | 2 | 35% | 50µM* | 0% | -10% | -26%
Cc1ccc2[nH]c(CSc3nnc(NC(=O)COc4ccccc4Cl)s3)cc(=O)c2c1 | / | 18%[57 µM] | -40%[59 µM] | / | -20% | -38%
Cc1cccc(S(=O)(=O)Nc2nc3ccccc3nc2Nc2ccc3c(c2)OCO3)c1 | 4 | -17% | 45µM* | ? | ? | ?
Cc1ccn2c(C(=O)CSc3ccc(Cl)cc3Cl)c(C)nc2c1 | 3 | 33% | -3% | -14% | -10%[11.4 µM] | -24%
Cc1ccccc1OCCCC(=O)Nc1ccc2c(c1)OCO2 | / | 7% | 20µM* | -7% | -20% | -9%
COc1ccc(OC)c(-n2c(-c3cccc(S(=O)(=O)N(C)C)c3)n[nH]c2=S)c1 | -20 | -19% | 2.5µM* | -26% | ? | /
N#Cc1c(N)sc(=S)c2c1CCCC2 | -29 | ? | 7.1µM* | ? | ? | 40µM*
C#CCOCCOCCOCCNc1nc(N2CCN(C(=O)C([C@@H](C)CC)n3cc(C(N)Cc4ccc(O)cc4)nn3)CC2)nc(N2CCN(C(=O)[C@H](CCC(=O)O)n3cc(C(N)CC(C)C)nn3)CC2)n1 (stereo partly drawn) | 6 | 53% | ? | -8% | 56µM* | 50µM*
CCOc1ccc(CCNC(c2nnc(-c3ccccc3)o2)c2ccccc2Cl)cc1OCC (stereo not drawn) | / | 74% | 43%[59 µM] | / | -21% | 2%
CCOC(=O)Cc1ccc(Nc2nc3cc(-c4sccc4C)sc3c(=O)n2C)cc1 | ? | / | / | 4% | / | /
Cc1ccc(C(=O)N2CCCC(Nc3ccc(C(C)C)cc3)C2)cn1 (stereo not drawn) | -9 | 47% | 40µM* | -12% | -17% | -19%
CCc1ccccc1S(=O)(=O)Cc1ccc(C(=O)NC2CCCC2)o1 | -2 | 30% | 25% | -6% | -4% | -29%
CC1CCN(c2nc3ccc(C(=O)NCCCN4CCCCC4)cc3s2)CC1 | 1 | 36% | / | 0% | -15% | 6%
O=C(Nc1nc2c(F)cc(F)cc2s1)c1ccco1 | -1 | 20% | -12% | -17% | -15% | 4%
Cc1cccc(N/N=C2/COC(C)(C)CC2=O)c1 | -6 | 9% | 79µM* | 0% | -27% | ?
COc1ccc(NC(=O)CSc2nc3[nH]ncc3c(=O)[nH]2)cc1OC | -7 | 34% | 45µM* | -2% | ? | -24%
CCOC(=O)CSc1nc2sc3c(c2c(=O)[nH]1)CCCC3 | / | 7% | 8%[59 µM] | -9% | -17% | 5%
O=C(CNC1CCCCCC1)Nc1ccccc1N1CCCCC1 | 6 | ? | ? | 2% | 1.4µM* | ?

Source: PubChem BioAssay (National Center for Advancing Translational Sciences (NCATS))
